Data from PubChem BioAssay AID463082 (The Scripps Research Institute Molecular Screening Center, 2010).
Hit rate of the full screen: of about 330,000 compounds, about 4,900 (1.5%) were called active.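 How the source made its calls: active means inhibition above the mean inhibition across the screen plus 3 SD (cut at about 25% in these data); inactive means the rest.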 Only a selection was taken, and actives are over-represented in it overall.

Target: Platelet-activating factor acetylhydrolase (Homo sapiens) (UniProt Q13093)
Sequence (Q13093 whole entry, looked up): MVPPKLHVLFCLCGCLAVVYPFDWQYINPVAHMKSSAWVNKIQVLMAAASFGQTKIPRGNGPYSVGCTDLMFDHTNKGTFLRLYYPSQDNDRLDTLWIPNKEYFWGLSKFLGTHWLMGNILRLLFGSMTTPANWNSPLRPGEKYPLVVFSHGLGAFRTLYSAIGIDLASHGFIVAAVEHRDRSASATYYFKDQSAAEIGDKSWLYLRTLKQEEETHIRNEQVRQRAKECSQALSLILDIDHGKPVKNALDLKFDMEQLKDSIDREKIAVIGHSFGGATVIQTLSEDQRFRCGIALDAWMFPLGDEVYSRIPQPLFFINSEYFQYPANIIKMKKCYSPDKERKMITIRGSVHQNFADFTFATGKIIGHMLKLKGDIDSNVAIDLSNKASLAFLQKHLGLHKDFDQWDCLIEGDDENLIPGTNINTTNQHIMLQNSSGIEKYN
Assay: pPAFAH enzyme inhibitors, primary screen, biochemical, fluorescence polarization, human (AID 463082);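 further: inhibitors block binding of the rhodamine activity-based probe so polarization drops; 0% = enzyme with DMSO and 100% = wells lacking pPAFAH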
Conditions: recombinant pPAFAH, FP-rhodamine probe fluorescence polarization; at 3.39 µM; hits give high values

Compound	inhibition
Cc1cc(=O)oc2c(C)c(OCC(=O)NCCc3ccc(S(N)(=O)=O)cc3)ccc12	1.13% (inactive)
COc1cc(C(=O)NCC(=O)NCCSc2ccc(Br)cc2)cc(OC)c1OC	2.53% (inactive)
O=C(CSC1=Nc2ccccc2C2=NC(CC(=O)NCc3ccco3)C(=O)N12)NCc1ccco1 (stereo unspecified)	5.99% (inactive)
COc1cccc(NS(=O)(=O)c2ccc3[nH]cc(C(=O)NCCCOC(C)C)c(=O)c3c2)c1	29% (active)
O=C(CN1C(=O)NC2(CCCCC2)C1=O)N1CCN(C(=O)c2cccs2)CC1	2.46% (inactive)
Cc1ccc(S(=O)(=O)N(CC(=O)Nc2cccnc2)c2ccc(Br)cc2)cc1	3.28% (inactive)
COc1ccc(N2CC(NS(=O)(=O)c3ccc4ccccc4c3)CC2=O)cc1 (stereo unspecified)	4.81% (inactive)
S=c1nccc(-c2cc(Cl)sc2Cl)[nH]1	4.56% (inactive)
COc1ccc(OCC(=O)NCCc2ccc(S(N)(=O)=O)cc2)cc1	-2.47% (inactive)
CCN(CCCNC(=O)c1ccc2c(c1)NC(=O)CN2C)c1cccc(C)c1	28% (active)
COc1ccc(-c2cc(=O)oc3cc(OCC(=O)N(C)C4CCS(=O)(=O)C4)ccc23)cc1 (stereo unspecified)	2.24% (inactive)
CCC(=O)Nc1ccccc1N1CCN(S(C)(=O)=O)CC1	1.48% (inactive)
COc1ccc(S(=O)(=O)NCC(c2ccco2)N2CCOCC2)cc1 (stereo unspecified)	-0.61% (inactive)
Cc1ccc(C2C3=C(Nc4[nH]n(-c5ccccc5)c(=O)c42)c2ccccc2C3=O)cc1 (stereo unspecified)	34.5% (active)
COc1ccc(C(=O)/C=C/c2ccc(OC3CSC3)cc2)cc1	1.34% (inactive)
CCc1cccc(C)c1NC(=O)COC(=O)CC1CCCC1	31.2% (active)
O=C(CCCN1C(=O)/C(=C/c2ccco2)SC1=S)Nc1ccccc1	25.9% (active)
Cc1ccc(C)c(NC(=S)NNC(=S)Nc2ccc(C(C)C)cc2)c1	22.5% (inactive)
O=C(Nc1cc(C(F)(F)F)ccc1Cl)c1cc2nc3c(c(C(F)(F)F)n2n1)CCCC3	8.15% (inactive)
O=C(Nc1cccn(Cc2c(Cl)cccc2Cl)c1=O)c1ccc(Cl)cc1	-3.34% (inactive)
COc1ccc(-c2n[nH]c(C)c2-c2ccccc2OC)c(O)c1	4.94% (inactive)
Cc1ccc(S(=O)(=O)N2CCCCC2)cc1NC(=O)[C@@H]1CCCN1C(=O)c1cccs1	4.96% (inactive)
O=C(N/N=C/c1cc2c(cc1Br)OCO2)C1COc2ccccc2O1 (stereo unspecified)	8.36% (inactive)

Compound	inhibition
CCN1C(=O)/C(=C2/Sc3ccccc3N2CCCS(=O)(=O)O)SC1=S	28.1% (active)
O=C(OCC1OC(Oc2ccc(O)cc2)C(O)C(O)C1O)c1ccccc1 (stereo unspecified)	3.51% (inactive)
CC(=O)c1c(C)[nH]c(C(=O)COC(=O)c2cccc(S(=O)(=O)N(C)c3ccccc3)c2)c1C	-1.03% (inactive)
COc1ccc(CCNC(=O)Cc2ccc(C)cc2)cc1OC	0.86% (inactive)
Cc1c(C(=O)N/N=C/c2ccccc2)[nH]c2c([N+](=O)[O-])cccc12	2.71% (inactive)
Cc1cccc(CCNS(=O)(=O)c2ccc(S(=O)(=O)NC3CCCC3)cc2)c1	27.3% (active)
CSc1ccc(C(=O)C2CCCN(C(=O)c3ccc(C)nc3)C2)cc1 (stereo unspecified)	5.05% (inactive)
CC(=O)Nc1ccc(NC(=O)C2CCCN(S(=O)(=O)c3ccc(Cl)cc3)C2)cc1 (stereo unspecified)	0.93% (inactive)
COc1cnc(-c2ccccn2)nc1Oc1ccc(C(C)(C)C)cc1	3.59% (inactive)
CN(C(=O)CC1C(=O)NCCN1Cc1ccc(F)cc1Cl)C1CCCCC1 (stereo unspecified)	-3% (inactive)
CC(=O)c1ccc(-c2nnc(CCC(=O)N(C)Cc3cnc4ccccn34)o2)s1	3.22% (inactive)
COc1ccc(C)cc1NC(=O)CSc1nnc(CC(=O)Nc2ccccc2F)n1C	4.03% (inactive)
C=CCn1c(=S)[nH]c2scc(-c3ccco3)c2c1=O	42.6% (active)
CCc1cccc(C)c1NC(=O)CSc1nnc(-c2ccco2)n1N	-2.12% (inactive)
Cc1ccc(-c2nn(-c3ccccc3)cc2/C=C/C(=O)Nc2cccc(S(N)(=O)=O)c2)cc1	-54.5% (inactive)
Cc1ccc(S(=O)(=O)Oc2ccc(/C=N/NC(=O)c3c(Cl)cnn3C)cc2)cc1	4.46% (inactive)
COC(=O)CN1C(=O)[C@H]2[C@@H](/C=C/c3ccccc3)N3C(=O)CN(Cc4ccccc4)C(=O)[C@@]3(Cc3ccccc3)[C@H]2C1=O	3.66% (inactive)
O=C(CC1N=C2c3ccccc3N=C(SCc3ccccc3Cl)N2C1=O)NCc1ccco1 (stereo unspecified)	6.79% (inactive)
O=c1[nH]cnc2c1c(-c1ccccc1)cn2-c1ccc(F)cc1	29.6% (active)
CCc1ccc(CN(C)C(=O)CCc2nnc(-c3ccc(-c4ccccc4)cc3)o2)nc1	61.6% (active)
CC(=O)N1c2ccc(S(=O)(=O)NCCC(=O)N(C)C3CCCCC3)cc2CC1C (stereo unspecified)	1.62% (inactive)
O=C(NCc1ccccc1CN1CCCC1)c1cccc(S(=O)(=O)Nc2ccc(F)cc2)c1	31.6% (active)
COc1ccc(S(=O)(=O)N2CCN(C)CC2)c(C)c1	-1.79% (inactive)

Compound	inhibition
CCCCCCSc1ccc([C@@H]2[C@H]3C(=O)N(CC)C(=O)[C@H]3[C@]3(C(=O)OC)CCCCN23)cc1	6.84% (inactive)
CCN1C(=O)[C@@H]2[C@@H](c3ccc(-c4ccc(OC)cc4)c(OC)c3)N3CCC[C@@]3(C(=O)OC)[C@@H]2C1=O	2.25% (inactive)
COCCNc1cc(-c2ccccc2)nc2cc(-c3cccc(F)c3)nn12	-13.5% (inactive)
CC(Nc1nc(C(F)(F)F)nc2ccccc12)c1cccs1 (stereo unspecified)	28.4% (active)
Cc1cc2nc(C(F)(F)F)cc(-c3cccs3)n2n1	-3.12% (inactive)
COc1cccc(/C=C2\Sc3ccc(C(=O)NCC4CCCO4)cc3N(C)C2=O)c1 (stereo unspecified)	8.27% (inactive)
Cc1cc(C)c(-c2c(O)c3ccccc3n(C)c2=O)c(C)c1	-0.19% (inactive)
Cc1ccc(/C=N/NC(=O)c2cc3ccccc3cc2O)o1	57.2% (active)
CCOC(=O)NNc1cc(C(F)(F)F)ccn1	3.11% (inactive)
CCCCN1C(=O)/C(=C2/Sc3ccc(Cl)cc3N2CC)SC1=S	3.72% (inactive)
COc1ccc2nc(SCc3ccccc3)nc(C)c2c1	3.07% (inactive)
Cc1cccc(C(=O)Nc2ccc(C(=O)/C=C/c3cccs3)cc2)c1	-9.49% (inactive)
O=C(COC(=O)c1ccc(F)cc1)Nc1ccc2c(c1)OCO2	9.5% (inactive)
CN(c1ccccc1)c1ccc(/C=c2\s/c(=C(/C#N)C(=O)C(C)(C)C)n(Cc3ccco3)c2=O)cc1	-0.46% (inactive)
CCOC(=O)CNC(=O)CSc1ncccc1-c1nc2ccccc2[nH]1	3.09% (inactive)
COc1ccc(/C=C/C(=O)N2CCCC2)cc1OC	0% (inactive)
Cc1ccc(-n2c(C)cc(/C=N\NC(=O)CC(=O)NC(C)C)c2C)cc1	1.94% (inactive)
CC(Oc1cc2oc(=O)c3c(c2cc1Cl)CCCC3)C(=O)NCc1ccncc1 (stereo unspecified)	7.32% (inactive)
Cn1c(=O)c2c(nc(N3CCCCCC3)n2CC(O)COc2ccc(Cl)cc2)n(C)c1=O (stereo unspecified)	4.56% (inactive)
COc1cccc(CNC(=O)CCC2CCCN(C(=O)c3ccc(F)c(Cl)c3)C2)c1 (stereo unspecified)	42.8% (active)
CC(Cc1cccs1)N(Cc1ccc(Cl)cc1)C(=O)c1ccncc1 (stereo unspecified)	6.35% (inactive)
Clc1ccccc1CSc1nnc(-c2ccco2)c(-c2ccco2)n1	74.6% (active)
Cc1ccc(-c2cc(C(=O)NCc3cn(C)nc3C)c3cc(Br)ccc3n2)cc1	2.72% (inactive)

Compound	inhibition
O=C(CNC(=O)C1COc2ccccc2O1)N/N=C/c1cc(Br)c(O)c(Br)c1 (stereo unspecified)	26.3% (active)
C=CCOc1ccc(/C=C/C(=O)OCC(=O)NC2CCCCCC2)cc1	12% (inactive)
O=C(NOCc1ccccc1)c1cccc([N+](=O)[O-])c1	7.75% (inactive)
O=C(Nc1cccc(S(=O)(=O)NC2=NCCC2)c1)C1CCCCC1	3.38% (inactive)
Cc1ccc(-c2noc(CSc3nnc(-c4ccncc4)n3-c3ccc(F)cc3)n2)cc1	61.4% (active)
COC(=O)c1cc(S(=O)(=O)N2CCN(c3cc(C)ccc3C)CC2)c[nH]1	-4.07% (inactive)
CC(CC(=O)Nc1ccc(F)cc1F)S(=O)(=O)c1ccc2c(c1)NC(=O)CO2 (stereo unspecified)	0.8% (inactive)
CCOC(=O)N/N=C/c1cn(Cc2ccccc2Cl)c2ccccc12	30.1% (active)
O=S(=O)(Nc1ncnc2sccc12)c1cccc(F)c1	12.2% (inactive)
O=C1Cc2cc(S(=O)(=O)Nc3cccc(F)c3)ccc2N1	24.4% (inactive)
Fc1ccccc1/C=C1\CCCC2=C1Nc1ncnn1C2c1ccccc1F (stereo unspecified)	14% (inactive)
C/C(=N\NC(=O)COc1ccc(C)cc1[N+](=O)[O-])c1ccc2c(c1)OCCO2	4.11% (inactive)
Cc1cc(O)c(Sc2ccccc2)c(=O)o1	3.25% (inactive)
CN(CC(=O)Nc1ccc(OC(F)(F)F)cc1)C(=O)C1CCC1	2.02% (inactive)
Cc1ccc(S(=O)(=O)NCc2cn3ccsc3n2)c(C)c1	3.63% (inactive)
COc1ccc(-c2csc3ncnc(N4CCN(S(=O)(=O)c5cccc(F)c5)CC4)c23)cc1	3.15% (inactive)
CCCc1cc(=O)[nH]c(SCC(=O)c2cc(C)n(CCC)c2C)n1	25.1% (active)
O=C(O)c1cc2c(cc1NC(=O)c1c(F)cccc1Cl)OCCCO2	-0.94% (inactive)
Cc1ccc(S(=O)(=O)N2CCN(C(=O)COC(=O)CNC(=O)c3ccc(C(C)(C)C)cc3)CC2)c(C)c1	18% (inactive)
CC(=O)N1CCc2cc(Br)cc(S(=O)(=O)CCC(=O)Nc3c(C)n(C)n(-c4ccccc4)c3=O)c21	7.96% (inactive)
O=C(COC(=O)c1ccc(S(=O)(=O)N2CCc3ccccc3C2)cc1)NC(=O)NCc1ccco1	-5.65% (inactive)
CC(C)CNC(=O)C(=O)Nc1ccc(N(C)C)cc1	-8.71% (inactive)
